Measured values: the supplement of paper PMC13380429

Tested on: Vero E6 infected with SARS-CoV-2
Test: inhibition of SARS-CoV-2 cytopathic effect; higher = more antiviral protection, active = above 15
Conditions: 48 h

Measured: inhibition of SARS-CoV-2 cytopathic effect

CCCCC(=O)OCC(=O)[C@]1(O)Cc2c(O)c3c(c(O)c2[C@@H](O[C@H]2C[C@H](NC(=O)C(F)(F)F)[C@H](O)[C@H](C)O2)C1)C(=O)c1c(OC)cccc1C3=O [valrubicin]
inactive: 1 nM -0.61% | 8.33 nM 0.16% | 100 nM -0.18% | 833.33 nM 0.06% | 10000 nM -1.25%

Ic1cc(-c2ccccc2)ncn1 [4-iodo-6-phenylpyrimidine]
inactive: 1 nM -0.63% | 8.33 nM 0.56% | 100 nM -2.43% | 833.33 nM 1.94% | 10000 nM -1.36%

CCOC(=O)[C@H](CCc1ccccc1)N[C@H]1CS[C@H](c2cccs2)CN(CC(=O)O)C1=O [temocapril]
inactive: 1 nM -2.77% | 8.33 nM -0.7% | 100 nM 1.38% | 833.33 nM -0.25% | 10000 nM -3.19%

N=C(N)NC(=O)Cc1c(Cl)cccc1Cl [guanfacine]
inactive: 1 nM 3.14% | 8.33 nM 4.91% | 100 nM -3.11% | 833.33 nM 1.89% | 10000 nM -0.42%

O=C(O)CCCC[C@@H]1SC[C@@H]2NC(=O)N[C@@H]21 [biotin]
inactive: 1 nM 1.38% | 8.33 nM 1.22% | 100 nM -1.51% | 833.33 nM 0.93% | 10000 nM 1.95%

C#CCC(Cc1cnc2nc(N)nc(N)c2n1)c1ccc(C(=O)N[C@@H](CCC(=O)O)C(=O)O)cc1 (stereo not given in full) [pralatrexate]
inactive: 1 nM 1.9% | 8.33 nM -0.71% | 100 nM -3.9% | 833.33 nM -4.99% | 10000 nM -6.91%

Cc1nc(Nc2n[nH]c3c2CN(C(=O)N[C@H](CN(C)C)c2ccccc2)C3(C)C)c2sccc2n1
inactive: 1 nM 3.94% | 8.33 nM -1.34% | 100 nM -3.76% | 833.33 nM -4.38% | 10000 nM -7.39%

COc1ccc2c(c1)CN(C)CC2c1ccc(Cl)c(Cl)c1 (stereo not given) [diclofensine]
inactive: 1 nM 3.38% | 8.33 nM 2.5% | 100 nM -1.16% | 833.33 nM 3.57% | 10000 nM 1.83%

NC(=O)c1cnc2[nH]ccc2c1N[C@@H]1[C@@H]2CC3C[C@H]1C[C@@](O)(C3)C2
inactive: 1 nM -1.55% | 8.33 nM -1.31% | 100 nM -1.46% | 833.33 nM -0.12% | 10000 nM -1.65%

Cc1nc2ccc(-n3ncc(C(=O)c4cc5ccccc5[nH]4)c3N)cc2[nH]1
inactive: 1 nM -2.45% | 8.33 nM -1.11% | 100 nM 0.12% | 833.33 nM 2.07% | 10000 nM -0.86%

NC[C@@H](O)CC(=O)O [aminohydroxybutyric-acid]
inactive: 1 nM -3.49% | 8.33 nM -1.06% | 100 nM -2.52% | 833.33 nM -2.28% | 10000 nM -0.71%

c1cnc2cc3c(cc2n1)[C@@H]1CNC[C@H]3C1 [varenicline]
inactive: 1 nM 1.15% | 8.33 nM 1.67% | 100 nM -1.63% | 833.33 nM -1.66% | 10000 nM 3.97%

C[C@@H]1CC(=O)NN=C1c1ccc(NN=C(C#N)C#N)cc1 [levosimendan]
inactive: 1 nM -0.58% | 8.33 nM 0.74% | 100 nM 0.3% | 833.33 nM 1.84% | 10000 nM 1.18%

Cc1c[nH]c2ncnc(N3CCC(CN)(C(=O)Nc4cccc(OC(=O)N(C)C)c4)CC3)c12
inactive: 1 nM -0.02% | 8.33 nM -1.69% | 100 nM 4.07% | 833.33 nM -0.25% | 10000 nM 5.79%

O=C1c2ccccc2C(=O)C1c1ccc(Cl)cc1 [chlorindione]
inactive: 1 nM -5.54% | 8.33 nM -6.24% | 100 nM -3.27% | 833.33 nM 0.64% | 10000 nM 0.34%

COc1ccc2[nH]c(SCc3ncc(C)c(OC)c3C)nc2c1 [omeprazole-sulfide]
inactive: 1 nM -13.8% | 8.33 nM -15.1% | 100 nM -15.8% | 833.33 nM -15.3% | 10000 nM -13.7%

COc1cccc(-n2nc(C(=O)O)cc2-c2ccc(C3CCCCC3)c(Cl)c2)c1
inactive: 1 nM 0.77% | 8.33 nM 1.66% | 100 nM 2.64% | 833.33 nM 1.95% | 10000 nM 6.19%

O=C(O)c1cc(=O)c2c(OCC(O)COc3cccc4oc(C(=O)O)cc(=O)c34)cccc2o1 [cromoglicic-acid]
inactive: 1 nM -0.6% | 8.33 nM -0.04% | 100 nM -1.5% | 833.33 nM 0.49% | 10000 nM -0.11%

C[C@H](NC(=O)[C@@H](O)c1cc(F)cc(F)c1)C(=O)N[C@@H]1C(=O)N(C)c2ccccc2-c2ccccc21
inactive: 1 nM -3.7% | 8.33 nM -4.79% | 100 nM -8.67% | 833.33 nM -14% | 10000 nM -7.15%

COc1cccc(-c2ccc([C@@H](Oc3cc(-c4ccc(C[C@H](N)C(=O)O)cc4)nc(N)n3)C(F)(F)F)cc2)c1
inactive: 1 nM -4.34% | 8.33 nM -0.04% | 100 nM 1.61% | 833.33 nM 0.52% | 10000 nM -1.29%

CCC1=C[C@@H]2CN3CCc4c([nH]c5ccccc45)[C@@](C(=O)OC)(C2)[C@@H]13 [catharanthine]
inactive: 1 nM 0.42% | 8.33 nM 0.35% | 100 nM 0.47% | 833.33 nM 0.93% | 10000 nM 2.81%

N#C/C(=C\c1ccc(O)c(O)c1)C(=O)OCCc1cccs1
inactive: 1 nM 1.43% | 8.33 nM 1.78% | 100 nM 7.36% | 833.33 nM -1.53% | 10000 nM 1.2%

CC[C@H]1OC(=O)[C@H](C)[C@@H](O[C@H]2C[C@@](C)(OC)[C@@H](O)[C@H](C)O2)[C@H](C)[C@@H](O[C@@H]2O[C@H](C)C[C@H](N(C)C)[C@H]2O)[C@](C)(OC)C[C@@H](C)C(=O)[C@H](C)[C@@H](O)[C@]1(C)O [clarithromycin]
inactive: 1 nM -4.37% | 8.33 nM -0.55% | 100 nM 2.36% | 833.33 nM 1.42% | 10000 nM -3%

O=C1COc2c(CCNCCN(C(=O)CCNCCc3ccc(Cl)c(Cl)c3)C3CCCCC3)ccc(O)c2N1
inactive: 1 nM -5.28% | 8.33 nM -4.67% | 100 nM -5.93% | 833.33 nM -1.32% | 10000 nM -3.71%

CCOC(=O)[C@H](CCc1ccccc1)N[C@H]1CCc2ccccc2N(CC(=O)O)C1=O [benazepril]
inactive: 1 nM 2.45% | 8.33 nM 4.14% | 100 nM 3.52% | 833.33 nM -1.12% | 10000 nM 1.56%

CC1(C)S[C@@H]2[C@H](NC(=O)[C@H](N)c3ccccc3)C(=O)N2[C@H]1C(=O)O [ampicillin]
inactive: 1 nM 0.57% | 8.33 nM 1.76% | 100 nM -0.8% | 833.33 nM -1.53% | 10000 nM 0.38%

CN1C(=O)COc2c(C(=O)NC3CN4CCC3CC4)cc(Cl)cc21 (stereo not given) [azasetron]
inactive: 1 nM 1.97% | 8.33 nM 1.89% | 100 nM 0.9% | 833.33 nM -0.56% | 10000 nM -0.16%

CC(C)(CO)c1cc2cc(NC(=O)C3(c4ccc5c(c4)OC(F)(F)O5)CC3)c(F)cc2n1C[C@@H](O)CO [tezacaftor]
inactive: 1 nM 0.35% | 8.33 nM 0.97% | 100 nM -1.35% | 833.33 nM 1.62% | 10000 nM 0.29%

Cn1c(=O)c2c(ncn2CC(O)CO)n(C)c1=O (stereo not given) [dyphylline]
inactive: 1 nM 1.96% | 8.33 nM -3.64% | 100 nM 0.25% | 833.33 nM 1.93% | 10000 nM -0.77%

NCc1ccc(S(N)(=O)=O)cc1 [mafenide]
inactive: 1 nM 0.46% | 8.33 nM 1.5% | 100 nM 1.54% | 833.33 nM 2.7% | 10000 nM -2.32%

CC1(C)CCC2=C(O1)c1ccccc1C(=O)C2=O [beta-lapachone]
inactive: 1 nM -0.31% | 8.33 nM 0.37% | 100 nM -2.74% | 833.33 nM -1.46% | 10000 nM 10.9%

O=C(O)c1ccc(S(=O)(=O)N(Cc2ccc(OC(F)(F)F)cc2)c2ncc(C(F)(F)F)cc2Cl)cc1
inactive: 1 nM 1.52% | 8.33 nM -0.05% | 100 nM 1.73% | 833.33 nM 1.99% | 10000 nM 4.63%

CN1CC2c3ccccc3Oc3ccc(Cl)cc3C2C1 (stereo not given) [asenapine]
inactive: 1 nM 1.23% | 8.33 nM -0.6% | 100 nM 1.72% | 833.33 nM -0.01% | 10000 nM 6.35%

C[C@@H](O)[C@H]1C(=O)N2C(C(=O)O)=C(SCCNC=N)C[C@H]12 [imipenem]
inactive: 1 nM 2.08% | 8.33 nM 10% | 100 nM 9.32% | 833.33 nM 2.66% | 10000 nM 4.17%

CCCCCCCCNC(=O)/C(C#N)=C/c1cn(CCCN(C)C)c2ccccc12 [dynole-34-2]
inactive: 1 nM 5.01% | 8.33 nM 2.28% | 100 nM 2.72% | 833.33 nM 0.28% | 10000 nM 12.6%

CC(CNC(=O)c1cccnc1)NC(=O)c1cccnc1 (stereo not given) [nicaraven]
inactive: 1 nM 0.7% | 8.33 nM -0.11% | 100 nM -1.71% | 833.33 nM 0.88% | 10000 nM -0.45%

CNc1nc(NCc2ccc(NS(C)(=O)=O)cc2Cl)cc(-c2ccccn2)n1
inactive: 1 nM -1.79% | 8.33 nM -3% | 100 nM 0.48% | 833.33 nM -2.53% | 10000 nM 2.16%

CCC[C@@H]1CC2=CC(=O)CC[C@]2(C)[C@H]2CC[C@@]3(C)[C@@H](CC[C@@]3(O)CCC(=O)O)[C@H]12
inactive: 1 nM 1.5% | 100 nM 3.45% | 833.33 nM -4.91% | 10000 nM 1.68%
active: 8.33 nM 15.1%
